Source: PubChem BioAssay (NCATS)
Where “and” joins values, the source holds several entries; their conditions need not be identical. Equal values may be shown once. Inconclusive results are not listed. Calls of active or inactive are those of the source. Unless noted, calls follow the shape of the dose curve; as a rule, active = well fitted curve in the direction sought with a large enough effect; inconclusive = small, poorly fitted or top-dose-only effect, or another doubt; inactive = no such curve, though single readings can be large; an effect the other way counts as inactive or inconclusive.

What was measured:
[1] = qHTS to identify inhibitors of the type 1 interferon - major histocompatibility complex class I in skeletal muscle: primary screen against the NCATS Mechanism Interrogation Plate v5.0 (MIPE) Libary (AID 1347411); also: nearly all actives have a fitted effect of over 65% in size
Summary of the method: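 Seed engineered human myoblasts (HLA-B HiBit) in medium without dexamethasone containing 4 ng/ml IFN-beta; after 1 hr add compound titrations (top 46 uM final). Incubate 24 hrs at 37 C, lyse 10 min with HiBiT reagent, read luminescence.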

[2] = Primary qHTS for inhibitors of nuclear receptor binding SET domain protein 2 (NSD2) in an isogenic RCH-ACV NSD2 p.E1099K mutant (9B) (AID 1645876); also: nearly all actives have a fitted effect of over 70% in size
[3] = Primary qHTS for inhibitors of nuclear receptor binding SET domain protein 2 (NSD2) in an RCH-ACV wild type WT cells (2C) (AID 1645877); also: nearly all actives have a fitted effect of over 70% in size
[4] = target: Glutathione peroxidase 1 (Homo sapiens) (UniProt P07203); assay: Primary qHTS Assay for Inhibitors of Recombinant Selenoprotein Glutathione Peroxidase 1 (GPX1) (AID 1845191); also: nearly all actives have a fitted effect of over 65% in size
Chain of Glutathione peroxidase 1 (Homo sapiens) (P07203 whole entry, looked up): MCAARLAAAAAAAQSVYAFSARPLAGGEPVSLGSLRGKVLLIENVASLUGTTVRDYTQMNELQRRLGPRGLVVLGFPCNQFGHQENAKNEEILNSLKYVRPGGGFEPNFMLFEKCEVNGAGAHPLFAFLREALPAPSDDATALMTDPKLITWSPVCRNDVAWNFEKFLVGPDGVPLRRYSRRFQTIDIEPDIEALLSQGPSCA
Summary of the method: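 NADPH consumption tracked by fluorescence at 340/450 nm between t=0 and t=15 min, room temperature. Final mix: 10 nM GPX1, 100 nM glutathione reductase, 1 mM GSH, 0.5 mM NADPH, 0.5 mM cumene hydroperoxide, 0.01% BSA; 30 min compound–enzyme preincubation.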

[5] = target: Phospholipid hydroperoxide glutathione peroxidase GPX4 (Homo sapiens) (UniProt P36969); assay: Primary qHTS Assay for Inhibitors of Recombinant Selenoprotein Glutathione Peroxidase 4 (GPX4) (AID 1845192); details: outcome: dose series up to 50 µM unless noted; also: nearly all actives have a fitted effect of over 65% in size
Chain of Phospholipid hydroperoxide glutathione peroxidase GPX4 (Homo sapiens) (P36969 whole entry, looked up): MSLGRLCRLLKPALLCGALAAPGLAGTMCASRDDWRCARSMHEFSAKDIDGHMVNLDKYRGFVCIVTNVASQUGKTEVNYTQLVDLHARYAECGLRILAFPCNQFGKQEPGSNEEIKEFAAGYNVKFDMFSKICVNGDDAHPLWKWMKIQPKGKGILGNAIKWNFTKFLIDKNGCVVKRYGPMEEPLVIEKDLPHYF
Summary of the method: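 NADPH consumption followed by fluorescence at 340/450 nm, t=0 and after 15 min at room temperature. Reaction started with cumene hydroperoxide (0.5 mM final) after 30 min compound–GPX4 preincubation; final 200 nM GPX4, 100 nM GR, 1 mM GSH, 0.5 mM NADPH.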

[6] = qHTS drug screen for cell cycle checkpoint inhibitors in PARPi-resistant BRCA-mutant ovarian cancer cell lines. (AID 1963452; calls by dose curve); details: PEO1/OlaR viability, CellTiter-Glo luminescence, 96 h; for Z-AUC: stronger effect = lower value
Summary of the method: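 PEO1, PEO4 and PEO1/OlaR ovarian cancer cells, 600 per well, exposed 96 h at 37C to a dilution series. Viability read by CellTiter-Glo luminescence, normalized to DMSO and empty wells; activity summarized as Z-AUC.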

[7] = measured here: PEO1 parental Z-AUC
Potency is read from the fitted curve at half-maximal effect.

Structure (SMILES): COc1ccc2[nH]c(C(=O)N3CCC(CC(C)(C)O)CC3)cc2c1
- Potency [1]: inactive
- Potency [2]: inactive
- Potency [3]: inactive
- Potency [4]: inactive
- Potency [5]: inactive
- Z-AUC [6]: 0.0283 (inactive)
- Z-AUC [6, 7]: 0.0965
- Z-AUC ([6]; measured here: PEO4 Z-AUC): 0.395

Structure (SMILES): CCCNC(=O)[C@H]1O[C@@H]1C(=O)N[C@H](C(=O)N1CCC[C@H]1C(=O)OC)C(C)CC (some centres not stated)
- Potency [1]: inactive
- Potency [2]: 6610 nM (active)
- Potency [3]: 7420 nM (active)
- Potency [4]: inactive
- Potency [5]: inactive
- Z-AUC [6]: 0.833 (inactive)
- Z-AUC [6, 7]: 0.0577
- Z-AUC ([6]; measured here: PEO4 Z-AUC): 0.0351

Structure (SMILES): COc1cc([C@@H]2c3cc4c(cc3[C@@H](O[C@@H]3O[C@@H]5CO[C@@H](c6cccs6)O[C@H]5[C@H](O)[C@H]3O)[C@H]3COC(=O)[C@H]23)OCO4)cc(OC)c1O
- Potency [1]: inactive
- Potency [2]: 33.2 nM (active)
- Potency [3]: 23.5 nM (active)
- Potency [4]: inactive
- Potency [5]: inactive
- Potency [6]: 87.1 nM (active)
- Z-AUC [6, 7]: -1.88
- Z-AUC ([6]; measured here: PEO4 Z-AUC): -2.18

Structure (SMILES): C/C(=N\NC(=S)N1CCC1)c1ccccn1
- Potency [1]: inactive
- Potency [2]: 10.5 nM (active)
- Potency [3]: 9.3 nM (active)
- Potency [4]: inactive
- Potency [5]: inactive
- Z-AUC [6]: -0.969 (inactive)
- Z-AUC [6, 7]: -1.12
- Z-AUC ([6]; measured here: PEO4 Z-AUC): -1.07

Structure (SMILES): CCc1cc2c(c(OCC(F)(F)F)c(C(=O)NC3CCN(C(=O)CO)CC3)n2C)c(=O)n1CC(=O)c1ccccc1
- Potency [1]: inactive
- Potency [2]: inactive
- Potency [3]: inactive
- Potency [4]: inactive
- Potency [5]: inactive
- Z-AUC [6]: -1.12 (inactive)
- Z-AUC [6, 7]: -0.345
- Z-AUC ([6]; measured here: PEO4 Z-AUC): 0.581

Structure (SMILES): CC1(C)CCC2(CC1)N[C@@H](C(=O)N[C@@H]1CC[C@@H](C(N)=O)OC1)[C@H](c1ccnc(Cl)c1F)[C@]21C(=O)Nc2cc(Cl)ccc21
- Potency [1]: 17900 nM (active)
- Potency [2]: 319 nM (active)
- Potency [3]: 201 nM (active)
- Potency [4]: inactive
- Potency [5]: inactive
- Z-AUC [6]: -0.537 (inactive)
- Z-AUC [6, 7]: -0.326
- Z-AUC ([6]; measured here: PEO4 Z-AUC): -0.309

Structure (SMILES): CCO[C@@H]1OC(=O)C[C@@H]1NC(=O)[C@@H]1CCCN2C(=O)CC[C@H](NC(=O)c3nccc4ccccc34)C(=O)N12
- Potency [1]: inactive
- Potency [2]: inactive
- Potency [3]: inactive
- Potency [4]: inactive
- Potency [5]: inactive
- Z-AUC [6]: -0.883 (inactive)
- Z-AUC [6, 7]: -0.455
- Z-AUC ([6]; measured here: PEO4 Z-AUC): -1.09

Structure (SMILES): C/C(=N\NC(=O)c1cccc(S(=O)(=O)N2CCOCC2)c1)c1cc(Cl)ccc1O
- Potency [1]: inactive
- Potency [2]: 2090 nM (active)
- Potency [3]: 2090 nM (active)
- Potency [4]: inactive
- Potency [5]: inactive
- Z-AUC [6]: -1.37 (inactive) and -1.59 (inactive)
- Z-AUC [6, 7]: -1.95 and -1.28
- Z-AUC ([6]; measured here: PEO4 Z-AUC): -2.11 and -1.42

Structure (SMILES): C[C@H]1O[C@H](O[C@H]2[C@H](O)[C@@H](O)[C@@H](O[C@H]3[C@H](O)[C@@H](O)C(O)O[C@@H]3CO)O[C@@H]2CO)[C@H](O)[C@@H](O)[C@@H]1N[C@H]1C=C(CO)[C@@H](O)[C@H](O)[C@H]1O (some centres not stated)
- Potency [1]: inactive
- Potency [2]: inactive
- Potency [3]: inactive
- Potency [4]: inactive
- Potency [5]: inactive
- Z-AUC [6]: 0.621 (inactive)
- Z-AUC [6, 7]: 1.06
- Z-AUC ([6]; measured here: PEO4 Z-AUC): 0.614

Structure (SMILES): C=CCN1C[C@H](C(=O)N(CCCN(C)C)C(=O)NCC)CC2c3cccc4[nH]cc(c34)C[C@H]21 (some centres not stated)
- Potency [1]: inactive
- Potency [2]: inactive
- Potency [3]: inactive
- Potency [4]: inactive
- Potency [5]: inactive
- Z-AUC [6]: -0.809 (inactive)
- Z-AUC [6, 7]: -0.35
- Z-AUC ([6]; measured here: PEO4 Z-AUC): -0.259

Structure (SMILES): C=CC(=O)N1CCC[C@H](n2c(=O)n(-c3ccc(Oc4ccccc4)cc3)c3c(N)ncnc32)C1
- Potency [1]: inactive
- Potency [2]: 2090 nM (active)
- Potency [3]: 2090 nM (active)
- Potency [4]: inactive
- Potency [5]: inactive
- Z-AUC [6]: -0.0902 (inactive)
- Z-AUC [6, 7]: 0.044
- Z-AUC ([6]; measured here: PEO4 Z-AUC): -0.151

Structure (SMILES): CC(C)n1ncnc1-c1cn2c(n1)-c1ccc(O[C@@H](C)C(N)=O)cc1OCC2
- Potency [1]: inactive
- Potency [2]: 934 nM (active)
- Potency [3]: 934 nM (active)
- Potency [4]: inactive
- Potency [5]: inactive
- Z-AUC [6]: -1.61 (inactive)
- Z-AUC [6, 7]: -1.38
- Z-AUC ([6]; measured here: PEO4 Z-AUC): -1.69

Structure (SMILES): Cc1nnn(C)c1-c1cnc2c3ccc(C(C)(C)O)cc3n([C@H](c3ccccc3)C3CCOCC3)c2c1
- Potency [1]: inactive
- Potency [2]: 7.4 nM (active)
- Potency [3]: 9.3 nM (active)
- Potency [4]: 18300 nM (active)
- Potency [5]: 16100 nM (active)
- Potency [6]: 549 nM (active)
- Z-AUC [6, 7]: -1.84
- Z-AUC ([6]; measured here: PEO4 Z-AUC): -2.14

Structure (SMILES): CN1C(=O)[C@@H](NC(=O)c2n[nH]c(Cc3ccccc3)n2)COc2ccccc21
- Potency [1]: inactive
- Potency [2]: inactive
- Potency [3]: inactive
- Potency [4]: inactive
- Potency [5]: inactive
- Z-AUC [6]: -0.646 (inactive)
- Z-AUC [6, 7]: -0.812
- Z-AUC ([6]; measured here: PEO4 Z-AUC): -0.659

Structure (SMILES): Cc1cc(C)c(S(=O)(=O)N(CCc2cccc(Br)c2)Cc2ccc(-c3cccc(S(C)(=O)=O)c3)cc2)c(C)c1
- Potency [1]: inactive
- Potency [2]: inactive
- Potency [3]: inactive
- Potency [4]: inactive
- Potency [5]: inactive
- Z-AUC [6]: 0.662 (inactive)
- Z-AUC [6, 7]: 0.747
- Z-AUC ([6]; measured here: PEO4 Z-AUC): 0.467

Structure (SMILES): CCC(=O)N1CCOc2c(cc(-c3cc(OC)cc(OC)c3)cc2C(=O)N[C@H]2CCCN(C)C2)C1
- Potency [1]: inactive
- Potency [2]: 4170 nM (active)
- Potency [3]: 4170 nM (active)
- Potency [4]: inactive
- Potency [5]: inactive
- Z-AUC [6]: 1.12 (inactive)
- Z-AUC [6, 7]: 0.448
- Z-AUC ([6]; measured here: PEO4 Z-AUC): 0.4

Structure (SMILES): O=C(NO)c1ccc(C2=Nc3ccccc3Oc3ccccc32)cc1
- Potency [1]: 18600 nM (active)
- Potency [2]: 2950 nM (active)
- Potency [3]: 2630 nM (active)
- Potency [4]: inactive
- Potency [5]: inactive
- Z-AUC [6]: -0.476 (inactive)
- Z-AUC [6, 7]: -1.06
- Z-AUC ([6]; measured here: PEO4 Z-AUC): -1.1

Structure (SMILES): CC(C)[C@H]1C(=O)N[C@@H](CCCN=C(N)N)C(=O)NCC(=O)N[C@@H](CC(=O)O)C(=O)N[C@H](Cc2ccccc2)C(=O)N1C
- Potency [1]: inactive
- Potency [2]: inactive
- Potency [3]: inactive
- Potency [4]: inactive
- Potency [5]: inactive
- Z-AUC [6]: -1.37 (inactive)
- Z-AUC [6, 7]: -1.22
- Z-AUC ([6]; measured here: PEO4 Z-AUC): -0.795

Structure (SMILES): CNC(=O)Cn1cc(-c2ccc3c(c2)C(F)CC32NC(=O)N(CC(=O)N(Cc3ccc(F)cc3)[C@@H](C)C(F)(F)F)C2=O)cn1 (some centres not stated)
- Potency [1]: inactive
- Potency [2]: 52.5 nM (active)
- Potency [3]: 66.1 nM (active)
- Potency [4]: inactive
- Potency [5]: inactive
- Z-AUC [6]: 0.811 (inactive) and 1.3 (inactive)
- Z-AUC [6, 7]: 0.434 and 1.73
- Z-AUC ([6]; measured here: PEO4 Z-AUC): 0.0101 and 0.997
